TIM10 inh – growth inhibitors of TIM10 yeast strain | S. cerevisiae TIM10 strain growth, BacTiter-Glo luminescence, 24 h | actives 1.4% (n = 330,000) | AID 463195 | inhibition, % at 10 µM;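 active means inhibition of 40% or more at the single tested concentration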;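 further: wild-type TIM10 isogenic control strain grown at permissive 25 °C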
tim23-1 inh – growth inhibitors of tim23-1 mutant yeast; S. cerevisiae tim23-1 growth, BacTiter-Glo luminescence, 24 h; inhibition, % at 20 µM; actives 1.3% (n = 330,000); AID 463212;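 active means growth inhibition of the mutant yeast at or above 50%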;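 further: temperature-sensitive mutant grown at 25 °C; plate controls were DMSO-treated mutant yeast for no effect and medium wells lacking yeast for full effect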
tim10-1 inh – inhibits growth of tim10-1 mutant yeast | S. cerevisiae tim10-1 ts strain growth, BacTiter-Glo, 24 h | inhibition, % at 20 µM | actives 2.2% (n = 330,000) | AID 463190;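 active means inhibition of at least 40%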;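 further: mutant grown at 25 °C; 0% = DMSO wells with yeast and 100% = wells holding no yeast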
NLRP3 yeast inh – NALP3 inhibition in yeast. Yeast reconstituted NLRP3/ASC/caspase-1, beta-gal luminescence, 24 h. inhibition, % at 10 µM. actives 0.39% (n = 330,000). AID 2825;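 active means inhibition of 50% or more; inactive means inhibition below 50%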;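 further: plate controls were induced DMSO wells for no effect and uninduced yeast grown without galactose for full effect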
SKKanGAS inh – blocks kanamycin growth of S. pyogenes SKKanGAS strain. AID 1662. BacTiter-Glo, 6 h. inhibition, % at 7.5 µM. actives 1.3% (n = 300,000);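 active means mean replicate score, as percent of positive control median, at least 50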;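 further: strain carries kanamycin resistance gene driven by streptokinase promoter and grows in 40 µg/ml kanamycin; loss of luminescence reflects streptokinase promoter inhibition or plain growth inhibition; 0% = median of DMSO wells and 100% = positive control at its reference dose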
The depositor's hits bear a star; . = not tested or not shown. Shown are actives, neighbours in structure and some others; about 4.6% of the full set was active somewhere.

SMILES | TIM10 inh | tim23-1 inh | tim10-1 inh | NLRP3 yeast inh | SKKanGAS inh
O=C(CSCc1ccccc1)N=Nc1c(O)[nH]c2ccccc12 | 31 | 28 | 33 | 11 | -1
CC(=O)NC(CC(=O)OCc1ccc([N+](=O)[O-])cc1)c1ccccc1 (configuration not stated) | 0 | 6 | -10 | -12 | -5
O=C(Nc1ccc(-c2csc(Nc3ccc(Cl)cc3)n2)cc1)c1ccccc1 | 1 | 12 | -8 | -1 | .
O=C1c2ccccc2CC1(Cc1ccccc1)Cc1ccccc1 | 6 | 3 | 34 | 1 | 57*
c1cn2c(Nc3ccc4c(c3)OCCO4)c(-c3ccc(N4CCOCC4)cc3)nc2cn1 | 15 | 9 | 6 | 0 | 8
Cc1nnc(NC(=O)C2CCN(S(=O)(=O)c3ccc(F)c(F)c3)CC2)o1 | 2 | -6 | -15 | 2 | .
O=C(CN1C(=O)COc2ccccc21)NC1CCCC1 | -16 | 1 | -11 | 7 | 3
COCCCn1c(SCC(=O)N2CC(=O)Nc3ccccc32)nnc1-c1ccoc1C | 4 | 3 | 5 | 1 | 3
COc1ccc2c(C)nc(Nc3nc(-c4ccccc4)cc(=O)[nH]3)nc2c1 | -28 | 17 | 36 | 36 | 74*
Cc1cccc(NCC(=O)N/N=C\c2cccc(Oc3ccccc3)c2)c1 | 37 | 8 | 15 | 25 | 58*
COc1ccc([N+](=O)[O-])cc1NC(=O)CSCc1cc(C)cc(C)c1 | 31 | 5 | 29 | 5 | -2
O=c1[nH]c2ccc(Cl)cc2c(-c2ccccc2)c1SC(=S)N1CCOCC1 | 17 | 14 | 24 | 18 | 84*
O=C(Nc1cccc(S(=O)(=O)N2CCCCC2)c1)C1CC1 | 16 | 20 | 16 | 0 | .
CCc1ccccc1NC(=O)NNS(=O)(=O)c1cc(C)ccc1C | 2 | 7 | -5 | 20 | 51*
C/C(=N\NC(=O)c1cc(Br)ccc1O)c1cccc(NC(=O)c2ccccc2F)c1 | -2 | 18 | -9 | 15 | 63*
O=C(CCC(=O)Nc1ccc(Br)cc1)N/N=C/c1cc([N+](=O)[O-])ccc1O | 0 | -33 | -11 | 13 | 56*
C=CCn1c(NC(=O)c2ccccc2)nc2ccccc21 | 1 | 35 | 7 | 33 | 65*
O=[N+]([O-])c1ccc(O)c(P(=O)(c2ccccc2)c2ccccc2)c1 | 9 | 20 | 23 | 16 | -1
O=C(N/N=C\c1cc(Cl)ccc1O)c1ccc(S(=O)(=O)N2CCCCC2)cc1 | 35 | 30 | 34 | 13 | 121*
CC(=O)N1CCN(C(=O)c2cccc(S(=O)(=O)N3CCOCC3)c2)CC1 | -1 | 3 | -3 | 3 | .
Cc1ccc(CN2C(=O)c3ccccc3NC2c2cc(Br)ccc2O)cc1 (configuration not stated) | 9 | 22 | 22 | 10 | 104*
COc1ccc(OCCOC(=O)c2cccs2)cc1 | -10 | -7 | 9 | 31 | -21
CCOc1c(OC(C)=O)ccc(/C=C/c2ccc3cccc(OC(C)=O)c3n2)c1[N+](=O)[O-] | 14 | 30 | 6 | 5 | 85*
O=C(Nc1nnc(-c2ccc(F)cc2)o1)c1cccc([N+](=O)[O-])c1 | -1 | 10 | 34 | 19 | 84*
COc1ccc(S(=O)(=O)N2CCOCC2)cc1NC(=O)CSc1nnc2n1CCCCC2 | -8 | -14 | -15 | 3 | .
SMILES | TIM10 inh | tim23-1 inh | tim10-1 inh | NLRP3 yeast inh | SKKanGAS inh
CCOC(=O)c1ccc(NC(=O)c2nc[nH]c2C(=O)N[C@@H](CC(C)C)C(=O)OC(C)(C)C)cc1 | 10 | 15 | 18 | 9 | 21
Cc1nnc(SCC2=C(C(=O)O)N3C(=O)C(NC(=O)c4cc(F)c(F)cc4Cl)C3SC2)s1 (configuration not stated) | 16 | 12 | 12 | 14 | 109*
Cc1cc(SCC(=O)N/N=C/c2ccc(O)cc2O)c(C)cc1Br | 36 | 46 | 19 | 16 | 79*
O=C(NNc1c2ccccc2nc2ccccc12)c1ccc(O)cc1O | 8 | -5 | 3 | 29 | 51*
CC1Oc2cc3oc4c(O)c5c(cc4c(=O)c3c(O)c2C1(C)C)C=CC(C)(C)O5 (configuration not stated) | 10 | 24 | 13 | -1 | 70*
Cc1ccc(COc2ccc(CNCCCN3CCCCCC3=O)cc2)cc1 | 5 | -10 | -15 | 17 | -4
CCOC(=O)c1cnn(-c2nc3c(C)cccc3s2)c1C(F)(F)F | 13 | 19 | 29 | 13 | 88*
C/C(=N\NC(=O)c1nc2ccccn2c1C)c1cc2ccccc2o1 | -2 | 14 | -12 | 19 | 0
O=C(CCSc1ccc(Cl)cc1)NC1CCCCC1 | 12 | 13 | 8 | 21 | 4

Source: PubChem
